PubChem BioAssay (NCATS)
Records with an inconclusive call do not appear. A call without a number means that no potency is given here. Calls of active or inactive are those of the source. Calls follow the shape of the dose curve; as a rule, active = well fitted curve in the direction sought with a large enough effect; inconclusive = small, poorly fitted or top-dose-only effect, or another doubt; inactive = no such curve, though single readings can be large; an effect the other way counts as inactive or inconclusive.

Legend:
[1] = qHTS assay to identify small molecule inhibitors of chordoma cells - UCH-1 (AID 1259355); also: nearly all actives have a fitted effect of over 55% in size; also: potency is read from the fitted curve at half-maximal effect; series mostly up to about 46 µM
Summary of the method: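 800 cells/well, overnight attach; compounds pinned at 15 concs, then auranofin/camptothecin/doxorubicin/rubitecan/topotecan combo added; 48hr 37 C, 5% CO2; CellTiter-Glo, 30min RT, luminescence.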

[2] = qHTS assay to identify small molecule inhibitors of chordoma cells - UCH-2 (AID 1259356); also: series mostly up to about 46 µM
[3] = P-glycoprotein substrates identified in KB-3-1 adenocarcinoma cell line, qHTS therapeutic library screen (AID 1346986); conditions: KB-3-1 parental cells viability, CellTiter-Glo, 72 h; also: nearly all actives have a fitted effect of over 60% in size
Summary of the method: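 Viability read by CellTiter-Glo after 72 h compound exposure in dose-response of KB-3-1 and KB-8-5-11 (P-gp-high) cells. Hits needed AC50 < 10 uM, >50% maximum response and curve class -1.1 to -2.4. Cherry-picks retested ± tariquidar, including pcDNA/MDR-19 HEK-293 pair.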

Structure (SMILES)	Potency [1]	Potency [2]	outcome [3]
CN1C(C(=O)Nc2ccccn2)C(=O)c2sc(Cl)cc2S1(=O)=O (stereo not drawn)	inactive	inactive	–
C=N[C@@H](C(=O)N[C@@H]1C(=O)N2[C@@H]1SC(C)(C)[C@@H]2C(=O)O)c1ccccc1	inactive	inactive	–
CSc1nc2cc(Oc3cccc(Cl)c3Cl)c(Cl)cc2[nH]1	inactive	inactive	–
CCCC(=O)Nc1c(I)cc(I)c(CC(CC)C(=O)O)c1I (stereo not drawn)	inactive	inactive	–
CC(C)(C)NC[C@H](O)COc1ccccc1C1CCCC1	inactive	inactive	–
CCCCCCCCCCCCCCCCCC[N+](C)(C)CCC[Si](OC)(OC)OC	inactive	inactive	–
CCN(CC)CCC(=O)N1c2ccccc2Sc2ccc(C(F)(F)F)cc21	inactive	inactive	–
CC1=C(/C=C/C(C)=C/C=C/C(C)=C/C=C/C=C(C)/C=C/C=C(C)/C=C/C2=C(C)C[C@@H](O)CC2(C)C)C(C)(C)C[C@H](O)C1	inactive	inactive	–
CC(C)(COP(=O)(O)OP(=O)(O)OC[C@H]1O[C@@H](n2cnc3c(N)ncnc32)[C@H](O)[C@@H]1OP(=O)(O)O)C(O)C(=O)NCCC(=O)NCCS (stereo partly drawn)	inactive	inactive	–
CCOc1ccc(NC(=S)Nc2ccc(OCC)cc2)cc1	inactive	inactive	–
c1ccc2c(c1)Sc1ccccc1N2CCN1CCCC1	inactive	inactive	–
CCC[C@@H]1C[C@@H](C(=O)N[C@@H]([C@H]2O[C@H](SC)[C@H](O)[C@@H](O)[C@H]2O)[C@H](C)Cl)N(C)C1	inactive	inactive	–
CC(C)NCC(O)COc1ccccc1-n1cccc1 (stereo not drawn)	inactive	inactive	–
CCN(CC)CCOc1ccc2nc(N(C)C)sc2c1	inactive	inactive	–
CC12CCC(C[N+](C)(CCC[N+](C)(C)C)C1)C2(C)C (stereo not drawn)	inactive	inactive	–
CC(C)=CCC/C(C)=C/CC/C(C)=C/CC/C(C)=C/CC1=C(C)C(=O)c2ccccc2C1=O	inactive	inactive	–
CN[C@@H]1[C@H](O[C@H]2[C@H](O[C@H]3[C@H](O)[C@@H](O)[C@H](N=C(N)N)[C@@H](O)[C@@H]3N=C(N)N)O[C@@H](C)[C@]2(O)CO)O[C@@H](CO)[C@H](O)[C@H]1O	inactive	inactive	–
COC(=O)CC[C@H](N)C(=O)O	inactive	inactive	–
CC[C@@H](C(=O)[C@@H](C)[C@@H](O)[C@H](C)[C@@H]1O[C@@H]([C@@H](CC)C(=O)O)CC[C@@H]1C)[C@H]1O[C@]2(C=C[C@@H](O)[C@]3(CC[C@@](C)([C@H]4CC[C@](O)(CC)[C@H](C)O4)O3)O2)[C@H](C)C[C@@H]1C	11.2 µM (active)	inactive	–

Structure (SMILES)	Potency [1]	Potency [2]	outcome [3]
CCN(CC)C(=O)c1cccnc1	inactive	inactive	–
CC(C)N1CCN(c2ccc(OC[C@H]3CO[C@](Cn4cncn4)(c4ccc(Cl)cc4Cl)O3)cc2)CC1	inactive	inactive	–
C[C@@H]1NC(=O)[C@@H](N)CNC(=O)[C@H](C2CCNC(N)=N2)NC(=O)/C(=C/NC(N)=O)NC(=O)[C@H](CNC(=O)C[C@@H](N)CCCN)NC1=O (stereo partly drawn)	inactive	inactive	–
C[C@]12CC[C@@H]3c4ccc(O)cc4CC[C@H]3[C@@H]1CC[C@@H]2OP(=O)(O)O	inactive	inactive	–
CC(CN(C)C)CN1c2ccccc2Sc2ccc(C(F)(F)F)cc21 (stereo not drawn)	inactive	inactive	–
Cn1c(O)c(N=NC(N)=S)c2ccccc21	inactive	inactive	–
CCN(CC)CCOCCOC(=O)C(CC)(CC)c1ccccc1	inactive	inactive	–
C=C[C@]1(C)C[C@@H](OC(=O)CSCCN(CC)CC)[C@]2(C)[C@H](C)CC[C@]3(CCC(=O)[C@H]32)[C@@H](C)[C@@H]1O	inactive	inactive	–
COc1ccccc1N1CCN(CCCC(=O)c2ccc(F)cc2)CC1	inactive	inactive	–
CC(C)CCC[C@@H](C)[C@H]1CC(=O)C2=C3CC[C@H]4C[C@@H](O)CC[C@]4(C)[C@H]3CC[C@@]21C	inactive	inactive	–
COC(=O)[C@H]1[C@H]2C[C@@H]3c4[nH]c5cc(OC)ccc5c4CCN3C[C@H]2C[C@H](OC)[C@@H]1OC	inactive	inactive	–
C[C@@H](O)[C@H]1C(=O)N2C(C(=O)[O-])=C(SC3Cn4cnc[n+]4C3)[C@H](C)[C@H]12 (stereo partly drawn)	inactive	inactive	–
CN(C)CCC=C1c2ccccc2C(C)(C)c2ccccc21	inactive	inactive	–
CCCCC[C@H](O)/C=C/[C@@H]1[C@H]2C/C(=C/CCCC(=O)O)O[C@H]2C[C@H]1O	inactive	inactive	–
CC1(C)C(\C=C/C=C\C=C/C=C2/N(CCCCS(=O)(=O)O)c3ccc4ccccc4c3C2(C)C)=[N+](CCCCS(=O)(=O)[O-])c2ccc3ccccc3c21	inactive	inactive	–
CCN(CC)CCC(=O)N1c2ccccc2Sc2ccc(Cl)cc21	inactive	inactive	–
CCOC(=O)c1cc(-c2ccccc2)nc2ccc(C)cc12	inactive	inactive	–
CN[C@@H]1[C@H](O[C@H]2[C@H](O[C@H]3[C@H](O)[C@@H](O)[C@H](N=C(N)N)[C@@H](O)[C@@H]3N=C(N)N)O[C@@H](C)[C@]2(O)C=O)O[C@@H](CO)[C@H](O)[C@H]1O	–	–	inactive
